Sampled rows, rich in hits. Any-hit rate of the full collection: about 21%.
TDP1 cell noCPT – qHTS for Inhibitors of human tyrosyl-DNA phosphodiesterase 1 (TDP1): qHTS in cells in absence of CPT; DT40 Tdp1-/- hTDP1 cells, no CPT, ATP luminescence, 48 h; Potency, µM (highest dose often 46.2 µM), inactives show top-dose activity change, negative = growth inhibition, most hits filed as inhibitors; actives 15% (n = 420,000); AID 686978, 2013; note: potency is the fitted concentration of half-maximal effect; nearly all actives have a fitted effect of over 55% in size
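Growth of hTDP1-complemented DT40 Tdp1-knockout cells is measured by ATP luminescence after at least 48 hr compound exposure at 37 °C, with DMSO substituting for the 20 nM CPT used in the parallel screen.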
ELG1 DNA repair – qHTS screen for small molecules that inhibit ELG1-dependent DNA repair in human embryonic kidney (HEK293T) cells expressing luciferase-tagged ELG1; HEK293T ELG1-luciferase reporter, luminescence, 16 h; DNA damage induced by 5-fluorouridine; Potency, µM (doses to about 46.1 µM), for inactives: at the highest dose activity change, negative = inhibition, hits mostly inhibitors; actives 2.3% (n = 330,000); note: potency is the fitted concentration of half-maximal effect; nearly all actives have a fitted effect of over 55% in size
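Cells (2,000 per well) received 5-fluorouridine plus test compound or DMSO and were incubated 16 hr at 37 °C, 5% CO2. Luciferase activity was read by luminescence 30 min after ONE-Glo addition; signal suppression marked inhibition of damage-induced ELG1 function.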
IL1B secr inh – qHTS for Inhibitors of Inflammasome Signaling: IL-1-beta AlphaLISA Primary Screen | actives 4.7% (n = 360,000) | activity change, % at 57.5 µM | AID 743279, 2014 | THP-1 LPS/ATP IL-1B secretion, AlphaLISA, 16 h; active compounds read low; in the data active = activity change below about -50%; inconclusive = mostly about -30% to -49%
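Secreted IL-1B measured by AlphaLISA bead assay after 16 h compound exposure of THP-1 cells; compounds (final up to 57.5 uM) added 1 h before LPS (250 ng/mL) and ATP (1.25 mM) stimulation; lower signal means less secretion.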
RORgamma inh – qHTS for inhibitors of ROR gamma transcriptional activity. Nuclear receptor ROR-gamma (Mus musculus), P51450. Drosophila S2 Gal4-RORgamma UAS-luciferase reporter, 20 h. actives 5.4% (n = 310,000). AID 2551, 2010. Potency, µM (top dose mostly 53.6 µM), without a hit: at the highest dose activity change, negative = inhibition, actives largely listed as inhibitors; note: potency is the fitted concentration of half-maximal effect; nearly all actives have a fitted effect of over 60% in size
Target sequence (P51450 whole entry, looked up, the tested form may be a part): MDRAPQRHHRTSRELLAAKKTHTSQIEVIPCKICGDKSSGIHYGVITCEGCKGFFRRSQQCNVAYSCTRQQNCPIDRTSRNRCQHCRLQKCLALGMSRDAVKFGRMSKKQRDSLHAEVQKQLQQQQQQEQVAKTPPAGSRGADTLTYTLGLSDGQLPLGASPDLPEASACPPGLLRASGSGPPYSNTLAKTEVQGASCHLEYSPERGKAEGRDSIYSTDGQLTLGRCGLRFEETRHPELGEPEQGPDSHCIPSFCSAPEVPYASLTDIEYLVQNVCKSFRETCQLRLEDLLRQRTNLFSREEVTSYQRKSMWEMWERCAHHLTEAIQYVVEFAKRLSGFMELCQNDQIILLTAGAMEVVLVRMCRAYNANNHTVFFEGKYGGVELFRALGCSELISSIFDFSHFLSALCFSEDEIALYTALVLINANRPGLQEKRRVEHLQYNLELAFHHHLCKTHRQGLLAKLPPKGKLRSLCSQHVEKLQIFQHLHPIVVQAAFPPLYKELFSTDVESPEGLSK
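ROR gamma transcriptional activity was tracked as Gal4-UAS luciferase output in stably transfected Drosophila Schneider cells, with compound added 1 hr before 700 uM copper sulfate induction and a 20 hr ambient-temperature incubation.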
Gal4-VP16 FLuc – VP16 counterscreen qHTS for inhibitors of ROR gamma transcriptional activity. actives 3.5% (n = 310,000). Potency, µM (titrated, usually from 53.6 µM), inactives show top-dose activity, negative = inhibition, usual class: inhibitors. Drosophila S2 Gal4-VP16 UAS-luciferase, luminescence, 20 h;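 note: Gal4-VP16 expression switched on by copper sulfate through the metallothionein promoter; potency is the fitted concentration of half-maximal effect; nearly all actives have a fitted effect of over 50% in size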
DT40 TDP1 CPT – qHTS for Inhibitors of human tyrosyl-DNA phosphodiesterase 1 (TDP1): qHTS in cells in presence of CPT; chicken DT40 Tdp1-/-;hTDP1 cells + 20 nM CPT, ATP luminescence, 48 h; Potency, µM (titrated, usually from 46.2 µM), for the others: top-dose activity change, negative = growth inhibition, actives largely listed as inhibitors; actives 12% (n = 420,000); AID 686979, 2013; note: potency is the fitted concentration of half-maximal effect; nearly all actives have a fitted effect of over 55% in size
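Cell growth measured by CellTiter-Glo luminescence after a minimum 48 h, 37 C compound exposure with 20 nM CPT in Tdp1-knockout DT40 cells stably expressing hTDP1, seeded 400/well; qHTS titration format.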
An asterisk follows results filed as active; [ ] = another dose, or the depositor's remark. Unless noted, calls come from the whole dose curve; as a rule, active = well fitted curve in the direction sought with a large enough effect; inconclusive = small, poorly fitted or top-dose-only effect, or another doubt; inactive = no such curve, though single readings can be large; an effect the other way counts as inactive or inconclusive. % is set by controls: 0 for no effect and ±100 for the full control effect.

Screening O=C(NCc1ccc(F)cc1)c1cc(-c2ccncc2)nc2ccccc12 returned TDP1 cell noCPT inconclusive, ELG1 DNA repair inconclusive, IL1B secr inh 15, RORgamma inh 41%, Gal4-VP16 FLuc 11% and DT40 TDP1 CPT inconclusive.
`Cc1ccc(C(=O)N/C(=C\c2cccs2)C(=O)NCCc2c[nH]c3ccccc23)cc1` gave TDP1 cell noCPT inconclusive, ELG1 DNA repair -8%, IL1B secr inh -63*, RORgamma inh 25%, Gal4-VP16 FLuc -7% and DT40 TDP1 CPT inconclusive.
`Cn1c(=O)c2c(nc(N3CCOCC3)n2Cc2ccccc2)n(C)c1=O` gave TDP1 cell noCPT 26µM* and DT40 TDP1 CPT inconclusive.
CC1=C(C(=O)N(C)C)CC(CC(=O)NCc2cccs2)C(=O)N1Cc1ccc(F)cc1 (stereo unspecified) was read as TDP1 cell noCPT inconclusive, IL1B secr inh inconclusive and DT40 TDP1 CPT 0%.
COc1cc(C2SCC(=O)N2Cc2ccccc2)ccc1O (stereo unspecified) was read as TDP1 cell noCPT -10%, ELG1 DNA repair -3%, IL1B secr inh 27, RORgamma inh 5%, Gal4-VP16 FLuc -8% and DT40 TDP1 CPT -16%.
For COc1ccc(CNC(=S)Nc2cccc(OC)c2)cc1 the results were TDP1 cell noCPT -13%, ELG1 DNA repair -23%, IL1B secr inh -27, RORgamma inh 18µM*, Gal4-VP16 FLuc 13µM* and DT40 TDP1 CPT 1%.
`Cc1cc(C)n(CCc2nc(-c3cc4ccccc4o3)cs2)n1` gave TDP1 cell noCPT 18µM*, ELG1 DNA repair inconclusive, IL1B secr inh -10, RORgamma inh inconclusive, Gal4-VP16 FLuc -30% and DT40 TDP1 CPT 18µM*.
For N#Cc1ccc(-c2nc3ccc(Cl)cn3c2Cc2cccc(Cl)c2)cc1 the results were TDP1 cell noCPT 21µM*, IL1B secr inh -15 and DT40 TDP1 CPT inconclusive.
`CN(C(=O)NCc1noc2ccccc12)c1cccc(Cl)c1` gave TDP1 cell noCPT -24% and DT40 TDP1 CPT -28%.
`CC(C)N(C)c1ncnc2c1ncn2[C@H]1CN(CCN2CCOCC2)C[C@@H](CO)O1` gave TDP1 cell noCPT 0%, IL1B secr inh 27 and DT40 TDP1 CPT 5%.
For Cc1ccc(-c2nc(-c3ccccc3)no2)c(Cl)c1 the results were TDP1 cell noCPT -14%, ELG1 DNA repair inconclusive, IL1B secr inh 16, RORgamma inh 10µM*, Gal4-VP16 FLuc 7.1µM* and DT40 TDP1 CPT inconclusive.
`CSc1nc(Cc2ccccc2)nc2ccccc12` gave TDP1 cell noCPT -14%, ELG1 DNA repair 2%, IL1B secr inh -7, RORgamma inh -5%, Gal4-VP16 FLuc -4% and DT40 TDP1 CPT -23%.
For COc1ccccc1-c1c(C#N)c(N)nc2c1CCc1ccccc1-2 the results were TDP1 cell noCPT 6.5µM*, ELG1 DNA repair 6%, IL1B secr inh 63, RORgamma inh -9%[10 µM], Gal4-VP16 FLuc inconclusive and DT40 TDP1 CPT 6.5µM*.
For C/C(=N\Nc1nc2ccccc2[nH]1)c1ccc([N+](=O)[O-])cc1 the results were TDP1 cell noCPT inconclusive, ELG1 DNA repair 10%, IL1B secr inh -16, RORgamma inh inconclusive, Gal4-VP16 FLuc -13% and DT40 TDP1 CPT inconclusive.
`O=c1cc(-c2cccc(Br)c2)nc(-c2ccccc2F)o1` gave TDP1 cell noCPT 18µM*, ELG1 DNA repair 8%, IL1B secr inh 11, RORgamma inh 19%, Gal4-VP16 FLuc 6% and DT40 TDP1 CPT 26µM*.
`COCCNC(=O)C1CCCN(C(=O)c2ccc(SC(F)(F)F)cc2)CC1` (stereo unspecified) gave TDP1 cell noCPT -4%, IL1B secr inh 32 and DT40 TDP1 CPT -11%.
`C=CCc1cccc(/C=N/NC(=O)c2ccccc2Br)c1O` gave TDP1 cell noCPT inconclusive, ELG1 DNA repair 0%, IL1B secr inh 276, RORgamma inh 1.4µM*, Gal4-VP16 FLuc 4µM* and DT40 TDP1 CPT inconclusive.
CC(C)Oc1ccc(CNC(=O)Cn2ncn3nc(-c4cccs4)cc3c2=O)cc1 was read as TDP1 cell noCPT -29% and DT40 TDP1 CPT -29%.
Screening COc1ccc(CC(=O)Oc2ccc(C(C)(C)C)cc2)cc1S(=O)(=O)N1CCOCC1 returned TDP1 cell noCPT 13%, ELG1 DNA repair 15%, IL1B secr inh 6 and DT40 TDP1 CPT -10%.
Screening CCOC(=O)C1=NN(c2cccc(Cl)c2)C2=NC(C)=C(C(=O)OC)C(c3cccs3)N12 (stereo unspecified) returned TDP1 cell noCPT -16%, ELG1 DNA repair 21µM*, IL1B secr inh -5, RORgamma inh 26%, Gal4-VP16 FLuc -6% and DT40 TDP1 CPT 0%.
For CC(C)=CCC1=C(O)[C@](O)(CC=C(C)C)C(=O)C(C(=O)CC(C)C)=C1O the results were TDP1 cell noCPT -27%[9.04 µM], RORgamma inh inconclusive, Gal4-VP16 FLuc inconclusive and DT40 TDP1 CPT -36%[9.04 µM].
Screening CCOC(=O)c1c(NC(=O)CN2C(=O)NC3(CCCCC3C)C2=O)sc(C)c1CC (stereo unspecified) returned TDP1 cell noCPT inconclusive, ELG1 DNA repair inconclusive, IL1B secr inh -8 and DT40 TDP1 CPT inconclusive.
`Cc1cccc(OCCCn2c(CCNC(=O)C(C)C)nc3ccccc32)c1` gave TDP1 cell noCPT 16µM*, ELG1 DNA repair inconclusive, IL1B secr inh -6, RORgamma inh -16%, Gal4-VP16 FLuc 0% and DT40 TDP1 CPT inconclusive.
For CN(C(=O)CCN1C(=O)S/C(=C\c2ccccc2)C1=O)C1CCS(=O)(=O)C1 (stereo unspecified) the results were TDP1 cell noCPT inconclusive, ELG1 DNA repair 8%, IL1B secr inh -7, RORgamma inh 65%, Gal4-VP16 FLuc -20% and DT40 TDP1 CPT inconclusive.
For CC(C)Oc1ccc(S(=O)(=O)N2CCOCC2)cc1NC(=O)CN1C(=O)NC2(CCCC2)C1=O the results were TDP1 cell noCPT 2%, ELG1 DNA repair 4%, IL1B secr inh 0, RORgamma inh 9%, Gal4-VP16 FLuc -2% and DT40 TDP1 CPT -20%.

Screens (PubChem BioAssay)
